The target in test [1] is RAC-alpha serine/threonine-protein kinase (Homo sapiens) (UniProt P31749). The note with it: at 0.1 µM.
The target is the same in test [2]. To be noted: at 1 µM.
Test [3] deals with RAC-beta serine/threonine-protein kinase (Homo sapiens) (UniProt P31751). The note with it: at 0.1 µM.
The target is the same in test [4]. To be noted: at 1 µM.
The target of test [5] is RAC-gamma serine/threonine-protein kinase (Homo sapiens) (UniProt Q9Y243). To be noted: at 0.1 µM.
Test [6] shares this target. The note with it: at 1 µM.
In test [7] the target is G protein-coupled receptor kinase 6 (Homo sapiens) (UniProt P43250). To be noted: at 0.1 µM.
Chain of G protein-coupled receptor kinase 6 (Homo sapiens) (P43250 whole entry, looked up): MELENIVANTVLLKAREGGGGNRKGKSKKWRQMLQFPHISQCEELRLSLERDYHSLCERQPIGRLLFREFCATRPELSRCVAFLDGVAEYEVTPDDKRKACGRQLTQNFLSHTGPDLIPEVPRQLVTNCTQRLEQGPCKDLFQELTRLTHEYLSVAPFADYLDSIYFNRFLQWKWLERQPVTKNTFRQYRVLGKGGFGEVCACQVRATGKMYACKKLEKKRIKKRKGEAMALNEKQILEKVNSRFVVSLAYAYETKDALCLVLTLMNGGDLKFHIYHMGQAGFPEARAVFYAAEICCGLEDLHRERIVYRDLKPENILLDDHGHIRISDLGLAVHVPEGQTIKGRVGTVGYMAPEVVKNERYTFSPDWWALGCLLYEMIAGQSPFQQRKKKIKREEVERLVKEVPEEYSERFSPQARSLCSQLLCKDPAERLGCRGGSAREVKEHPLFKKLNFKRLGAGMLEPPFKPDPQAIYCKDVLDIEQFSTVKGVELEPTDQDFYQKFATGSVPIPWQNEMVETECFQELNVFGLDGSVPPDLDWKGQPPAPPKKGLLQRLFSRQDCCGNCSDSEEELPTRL
The target is the same in test [8]. To be noted: at 1 µM.
Test [9] addresses T1, Rhodopsin kinase GRK7 (Homo sapiens) (UniProt Q8WTQ7).
T1 sequence (whole entry): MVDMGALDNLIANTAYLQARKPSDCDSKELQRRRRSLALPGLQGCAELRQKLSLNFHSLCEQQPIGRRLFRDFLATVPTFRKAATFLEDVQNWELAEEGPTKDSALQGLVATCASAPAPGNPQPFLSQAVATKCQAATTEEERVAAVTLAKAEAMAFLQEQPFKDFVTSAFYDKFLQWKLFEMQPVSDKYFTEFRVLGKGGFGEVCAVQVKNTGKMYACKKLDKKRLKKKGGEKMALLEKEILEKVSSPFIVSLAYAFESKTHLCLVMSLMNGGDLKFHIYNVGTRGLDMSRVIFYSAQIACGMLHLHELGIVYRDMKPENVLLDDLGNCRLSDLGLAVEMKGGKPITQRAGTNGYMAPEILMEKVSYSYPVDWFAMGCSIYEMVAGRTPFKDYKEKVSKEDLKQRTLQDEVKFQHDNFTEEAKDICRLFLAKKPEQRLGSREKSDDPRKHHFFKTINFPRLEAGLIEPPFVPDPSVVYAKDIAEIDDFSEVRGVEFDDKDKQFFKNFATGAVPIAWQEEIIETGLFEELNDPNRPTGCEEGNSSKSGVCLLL
To be noted: at 0.1 µM.

Test [10] concerns the target T1, Rhodopsin kinase GRK7 (Homo sapiens). To be noted: at 1 µM.
Test [11] deals with Serine/threonine-protein kinase MRCK alpha (Homo sapiens) (UniProt Q5VT25). To be noted: at 0.1 µM.
Test [12] shares this target. To be noted: at 1 µM.
Test [13] concerns the target Serine/threonine-protein kinase MRCK beta (Homo sapiens) (UniProt Q9Y5S2). The note with it: at 0.1 µM.
Test [14] shares this target. The note with it: at 1 µM.
The target in test [15] is Ribosomal protein S6 kinase alpha-5 (Homo sapiens) (UniProt O75582). The note with it: at 0.1 µM.
Chain of Ribosomal protein S6 kinase alpha-5 (Homo sapiens) (O75582 whole entry, looked up): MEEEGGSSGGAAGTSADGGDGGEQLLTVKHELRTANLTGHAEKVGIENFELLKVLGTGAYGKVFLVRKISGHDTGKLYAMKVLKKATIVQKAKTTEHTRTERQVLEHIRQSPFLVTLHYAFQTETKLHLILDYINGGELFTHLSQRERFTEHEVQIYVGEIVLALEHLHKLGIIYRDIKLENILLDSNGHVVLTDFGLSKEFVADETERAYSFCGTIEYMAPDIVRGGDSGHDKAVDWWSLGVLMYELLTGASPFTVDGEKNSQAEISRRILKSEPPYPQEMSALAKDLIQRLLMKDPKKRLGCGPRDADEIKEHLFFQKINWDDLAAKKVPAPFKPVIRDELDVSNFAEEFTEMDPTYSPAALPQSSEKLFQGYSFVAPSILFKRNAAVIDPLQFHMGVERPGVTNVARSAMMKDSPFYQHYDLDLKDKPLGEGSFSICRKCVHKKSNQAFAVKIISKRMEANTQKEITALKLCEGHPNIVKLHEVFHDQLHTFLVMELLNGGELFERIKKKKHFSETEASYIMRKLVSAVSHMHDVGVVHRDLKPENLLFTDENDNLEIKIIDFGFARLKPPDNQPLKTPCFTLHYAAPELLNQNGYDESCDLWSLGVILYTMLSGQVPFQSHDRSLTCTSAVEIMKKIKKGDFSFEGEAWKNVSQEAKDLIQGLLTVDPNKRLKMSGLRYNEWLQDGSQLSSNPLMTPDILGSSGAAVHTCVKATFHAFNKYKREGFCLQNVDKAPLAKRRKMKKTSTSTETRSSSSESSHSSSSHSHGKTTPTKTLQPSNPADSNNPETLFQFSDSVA
For test [16] the target is unchanged. The note with it: at 1 µM.
For test [17], the target named is Ribosomal protein S6 kinase alpha-4 (Homo sapiens) (UniProt O75676). The note with it: at 0.1 µM.
Chain of Ribosomal protein S6 kinase alpha-4 (Homo sapiens) (O75676 whole entry, looked up): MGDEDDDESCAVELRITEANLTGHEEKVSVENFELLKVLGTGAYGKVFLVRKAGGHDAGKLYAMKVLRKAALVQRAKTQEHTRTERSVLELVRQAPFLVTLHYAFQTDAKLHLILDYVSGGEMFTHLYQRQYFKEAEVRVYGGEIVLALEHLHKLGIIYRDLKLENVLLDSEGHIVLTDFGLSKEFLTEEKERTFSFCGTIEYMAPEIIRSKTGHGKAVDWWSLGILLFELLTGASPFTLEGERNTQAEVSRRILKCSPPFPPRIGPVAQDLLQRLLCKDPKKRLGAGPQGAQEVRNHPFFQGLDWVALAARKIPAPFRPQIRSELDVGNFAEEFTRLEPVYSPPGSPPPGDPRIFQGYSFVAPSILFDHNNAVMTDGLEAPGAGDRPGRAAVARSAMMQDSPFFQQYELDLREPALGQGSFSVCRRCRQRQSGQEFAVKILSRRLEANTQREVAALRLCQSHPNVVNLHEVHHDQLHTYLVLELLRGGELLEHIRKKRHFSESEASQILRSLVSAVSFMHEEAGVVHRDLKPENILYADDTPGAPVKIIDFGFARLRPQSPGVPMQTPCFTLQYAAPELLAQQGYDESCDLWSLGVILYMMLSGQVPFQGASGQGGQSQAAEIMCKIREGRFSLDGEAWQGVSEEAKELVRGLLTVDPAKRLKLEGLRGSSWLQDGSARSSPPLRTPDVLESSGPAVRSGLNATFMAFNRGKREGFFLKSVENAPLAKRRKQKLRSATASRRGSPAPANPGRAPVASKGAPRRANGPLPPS
The target is the same in test [18]. To be noted: at 1 µM.
For test [19], the target named is Ribosomal protein S6 kinase beta-1 (Homo sapiens) (UniProt P23443). To be noted: at 0.1 µM.
Test [20] has the same target. The note with it: at 1 µM.

From ChEMBL document CHEMBL1961873, “Compounds: GSK PKIS; Assays: Nanosyn kinase panel” (2012) come the findings set out here.

Chain of RAC-beta serine/threonine-protein kinase (Homo sapiens) (P31751 whole entry): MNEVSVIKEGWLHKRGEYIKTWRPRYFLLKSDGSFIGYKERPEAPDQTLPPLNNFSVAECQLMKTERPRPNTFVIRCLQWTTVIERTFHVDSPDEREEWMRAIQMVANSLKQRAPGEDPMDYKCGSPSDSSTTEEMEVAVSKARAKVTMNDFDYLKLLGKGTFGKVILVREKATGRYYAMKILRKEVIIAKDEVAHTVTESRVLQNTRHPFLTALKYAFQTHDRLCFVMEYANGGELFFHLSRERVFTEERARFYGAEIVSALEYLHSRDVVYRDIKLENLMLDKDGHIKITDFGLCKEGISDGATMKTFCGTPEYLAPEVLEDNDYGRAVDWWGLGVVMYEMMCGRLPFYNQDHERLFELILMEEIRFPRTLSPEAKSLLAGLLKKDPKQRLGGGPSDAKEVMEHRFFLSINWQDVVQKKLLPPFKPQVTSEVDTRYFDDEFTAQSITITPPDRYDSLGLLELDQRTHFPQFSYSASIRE
Chain of RAC-gamma serine/threonine-protein kinase (Homo sapiens) (Q9Y243 whole entry): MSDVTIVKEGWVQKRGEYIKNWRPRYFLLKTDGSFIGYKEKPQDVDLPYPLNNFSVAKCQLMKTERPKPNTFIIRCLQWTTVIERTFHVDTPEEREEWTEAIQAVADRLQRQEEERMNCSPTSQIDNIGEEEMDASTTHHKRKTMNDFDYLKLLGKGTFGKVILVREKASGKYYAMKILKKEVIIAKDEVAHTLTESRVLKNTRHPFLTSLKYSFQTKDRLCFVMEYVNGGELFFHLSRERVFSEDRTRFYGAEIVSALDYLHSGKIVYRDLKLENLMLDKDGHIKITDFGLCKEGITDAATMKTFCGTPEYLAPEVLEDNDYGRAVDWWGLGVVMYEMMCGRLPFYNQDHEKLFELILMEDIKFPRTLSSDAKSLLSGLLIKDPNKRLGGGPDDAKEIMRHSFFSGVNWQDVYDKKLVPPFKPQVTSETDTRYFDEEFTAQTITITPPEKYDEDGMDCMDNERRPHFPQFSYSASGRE
Chain of Serine/threonine-protein kinase MRCK beta (Homo sapiens) (Q9Y5S2 whole entry): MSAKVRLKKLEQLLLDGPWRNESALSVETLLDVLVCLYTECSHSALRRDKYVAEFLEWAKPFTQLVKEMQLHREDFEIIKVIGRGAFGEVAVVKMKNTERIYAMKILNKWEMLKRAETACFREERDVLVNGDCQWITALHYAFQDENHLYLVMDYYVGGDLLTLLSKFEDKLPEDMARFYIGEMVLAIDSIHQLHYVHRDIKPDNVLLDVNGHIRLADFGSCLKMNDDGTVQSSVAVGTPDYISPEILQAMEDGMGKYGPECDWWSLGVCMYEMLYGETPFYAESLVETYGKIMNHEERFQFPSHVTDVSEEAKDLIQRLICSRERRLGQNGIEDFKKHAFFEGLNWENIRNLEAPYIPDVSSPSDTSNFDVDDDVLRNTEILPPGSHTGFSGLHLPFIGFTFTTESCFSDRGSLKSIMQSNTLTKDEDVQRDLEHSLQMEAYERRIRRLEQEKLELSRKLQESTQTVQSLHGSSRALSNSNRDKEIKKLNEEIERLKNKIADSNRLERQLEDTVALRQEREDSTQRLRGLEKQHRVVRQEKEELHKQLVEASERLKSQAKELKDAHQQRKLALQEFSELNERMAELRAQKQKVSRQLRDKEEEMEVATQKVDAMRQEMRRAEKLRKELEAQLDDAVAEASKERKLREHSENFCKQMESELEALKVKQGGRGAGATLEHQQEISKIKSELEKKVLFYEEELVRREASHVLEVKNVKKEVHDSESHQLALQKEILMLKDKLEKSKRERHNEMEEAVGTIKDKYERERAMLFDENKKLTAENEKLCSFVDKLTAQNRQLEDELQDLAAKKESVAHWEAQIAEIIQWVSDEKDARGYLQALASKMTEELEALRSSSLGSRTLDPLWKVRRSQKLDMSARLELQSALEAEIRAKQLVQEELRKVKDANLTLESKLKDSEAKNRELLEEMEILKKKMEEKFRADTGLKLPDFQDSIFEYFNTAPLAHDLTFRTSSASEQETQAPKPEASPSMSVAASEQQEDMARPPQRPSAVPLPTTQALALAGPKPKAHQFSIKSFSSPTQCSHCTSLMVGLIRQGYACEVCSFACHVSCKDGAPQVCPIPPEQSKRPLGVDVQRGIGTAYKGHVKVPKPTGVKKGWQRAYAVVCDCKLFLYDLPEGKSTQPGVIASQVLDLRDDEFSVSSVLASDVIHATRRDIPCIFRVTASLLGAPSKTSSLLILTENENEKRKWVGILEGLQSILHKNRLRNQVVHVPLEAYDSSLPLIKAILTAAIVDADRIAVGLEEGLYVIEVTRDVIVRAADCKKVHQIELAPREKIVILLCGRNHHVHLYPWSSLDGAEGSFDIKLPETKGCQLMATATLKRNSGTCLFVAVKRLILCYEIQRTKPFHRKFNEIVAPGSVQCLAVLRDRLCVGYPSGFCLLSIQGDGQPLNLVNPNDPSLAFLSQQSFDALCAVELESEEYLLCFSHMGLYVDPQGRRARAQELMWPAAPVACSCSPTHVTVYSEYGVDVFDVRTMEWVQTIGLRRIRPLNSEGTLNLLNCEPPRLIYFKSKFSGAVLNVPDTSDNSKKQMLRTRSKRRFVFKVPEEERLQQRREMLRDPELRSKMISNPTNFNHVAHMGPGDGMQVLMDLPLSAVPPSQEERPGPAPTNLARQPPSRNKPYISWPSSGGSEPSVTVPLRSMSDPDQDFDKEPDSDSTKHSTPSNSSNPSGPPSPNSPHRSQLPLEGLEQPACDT

As to `COc1ccc(-c2nn3ncccc3c2-c2ccnc(Nc3ccc(F)c(F)c3)n2)cc1`, the inhibition stood at 0.52% in [1]; 2.13% in test [2]; 1.56% in test [3]; 1.42% in test [4]; 1.4% in test [5]; 2.01% in test [6]. Moreover, the inhibition in test [7] amounted to 7.85%; in [8] it was 10.1%; in [9], 6.45%; in test [10], 7.95%; in test [11], 0.67%; in test [12] it was 4.1%. For the same compound, the inhibition in [13] is -0.01%; in test [14], -0.11%; in test [15], 3.92%; in test [16], 6.45%; in [17], 3.37%; in [18], 4.5%. For the same compound, the inhibition in test [19] is 1.91%; in test [20], 2.58%.
Regarding `N#Cc1ccc2c(-c3ccnc(NC4CC4)n3)c(-c3ccc(F)cc3)nn2c1`, the inhibition in [1] was 0.77%; in test [2], -0.12%; in [3] it was 0.14%; in [4] it was 0.78%; in [5], 0.56%; in [6] it was 2.99%. Besides, the inhibition in test [7] was 1.67%; in test [8] it was 2.24%; in test [9], 4.35%; in test [10], 1.98%; in test [11], 0.79%; in test [12], 0.87%. Besides, the inhibition is 0.13% in test [13]; 0.52% in test [14]; 0.77% in test [15]; -0.33% in [16]; 0.92% in test [17]; -0.56% in test [18]. Besides, the inhibition in test [19] is 0.06%; in test [20], -0.85%.
As for `O=C(O[C@H]1CN[C@H](C#Cc2cc3ncnc(Nc4ccc(OCc5cccc(F)c5)c(Cl)c4)c3s2)C1)N1CCOCC1`, the inhibition in test [1] was determined as 0.61%; in test [2] it was 0.67%; in test [3], 2.23%; in [4], 2.72%; in test [5] it was 1.68%; in test [6], 1.6%. For the same compound, the inhibition in [7] was 9.5%; in [8] it was 13.6%; in [9] it was 5.62%; in [10], 16%; in [11], -0.44%; in test [12] it was 0.92%. Moreover, the inhibition was 0.34% in test [13]; 0.26% in test [14]; -0.86% in test [15]; 0.41% in test [16]; 2.64% in test [17]; 4.39% in [18]. Further, the values for the inhibition in [19] and in test [20] were 1.72% and 2.85%, respectively.
For the compound `COc1ccccc1-c1cc(/C=C2\C(=O)Nc3ncc(Br)cc32)cc(Br)c1O`, the inhibition came out at 0.67% in test [1]; 0.15% in test [2]; 1.96% in test [3]; 2.36% in test [4]; 1.93% in test [5]; 0.61% in test [6]. For the same compound, the inhibition in test [7] was 5.35%; in [8], 30.3%; in [9], 28.7%; in test [10] it was 57.2%; in test [11] it was -0.66%; in [12], -2.56%. Moreover, the inhibition was -0.06% in test [13]; -0.72% in test [14]; 3.42% in test [15]; 1.75% in test [16]; 1.76% in test [17]; 6.3% in test [18]. For the same compound, the inhibition in test [19] was determined as 2.51%; in test [20], 2.75%.
As for `CNC(=O)c1ncccc1Nc1nc(Nc2cc3c(cc2OC)CCCN3C(=O)CN(C)C)nc2[nH]ccc12`, the inhibition in [1] is 1.11%; in test [2], 1.38%; in test [3], 2.81%; in test [4], 2.14%; in test [5], 2.74%; in test [6] it was 1.71%. The inhibition in test [7] is 14.5%; in [8], 56.7%; in test [9], 16.9%; in test [10], 50.4%; in [11] it was -0.11%; in test [12] it was 2.88%. The inhibition turned out to be 1.2% in test [13]; 2.41% in test [14]; 3.81% in test [15]; 3.98% in test [16]; 2.93% in test [17]; 5.8% in test [18]. Besides, the inhibition came out at 2.79% in test [19] and 3.62% in test [20].
On to `O=C(Nc1n[nH]c2nnc(-c3cccnc3)cc12)C1CC1`, for which the inhibition in [1] is -0.73%; in test [2] it was -0.67%; in [3] it was -0.56%; in [4], 0.1%; in test [5], -0.57%; in test [6], 5.03%. For the same compound, the inhibition in test [7] was 3.53%; in [8], 0.48%; in [9], 2.31%; in test [10], -1.4%; in test [11], 2.61%; in [12], -0.69%. The inhibition in test [13] is 0.62%; in [14], 0.7%; in test [15], -1.47%; in test [16] it was -0.64%; in [17], -0.31%; in test [18], 0.76%. The inhibition is -0.26% in test [19] and 0.25% in test [20].
As for `COc1cc(N2CCN(C(C)C)CC2)ccc1Nc1nc(Nc2cccc(F)c2C(=O)O)c2cc[nH]c2n1`, the inhibition in test [1] was 0.12%; in test [2], 0.67%; in test [3], 1.27%; in [4], 1.08%; in test [5], 0.73%; in [6] it was 2.08%. The inhibition in test [7] is 6.59%; in test [8], 10.8%; in test [9] it was 3.79%; in test [10] it was 5.95%; in [11] it was -0.32%; in [12], 1.08%. In addition, the inhibition in test [13] was -1.28%; in test [14] it was 0.34%; in [15], 2.89%; in test [16], 3.87%; in test [17], 0.48%; in test [18], 2.67%. Besides, the inhibition amounted to 1.22% in [19] and 2.81% in test [20].
